# ± gives the standard deviation of the averaged measurements. In all, about 25,000 sequences were measured (“ln(normalized median fluorescence intensity)”: median about 7.9, highest 2% from about 11 on). The full list was thinned out, with the highest values kept by preference.
# System: PfAP2-I AP2 domain 3 (GST-tagged)
# Experiment: gcPBM binding intensity (ln(normalized median fluorescence intensity)); higher = stronger DNA binding
# Summary of the method: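 The binding buffer was 1× PBS containing 1% milk, 0.2 mg/ml BSA, 0.5% salmon testes DNA and 0.03% Triton X-100. In it, GST-tagged P. falciparum DNA-binding domains expressed in E. coli were applied for 1 h to an Agilent 4 × 180k array of primer-extended double-stranded 36-bp intergenic genomic probes plus negative controls. Binding intensity, read with Alexa488 anti-GST antibody and a 488 nm scan, is the highest Masliner-normalised natural-log median intensity across replicate spots of either probe orientation.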
row,Sequence,gcPBM binding intensity (ln)
1,TGTTAAAATTATTTGGTGCACTTGTTTTACCTTATT,10.8 ± 0.48
2,TATATAGATATGATAGTGCATTTTTAGAAAACATAA [GTGCAC_site9962],9.44 ± 0.14
3,AATTTTTTTTTTTTTTTTTTTTATATATGTGTGTGT [XGTACX_negctrl_site129],7.59 ± 0.28
4,AATAAATAGAAAGAGGTGCTACATTATATTATTTAT,8.73 ± 0.3
5,TGTGTATATCGATAAAGTACATTTGAAAAGTGACTT [XGTACX_site6957],7.62 ± 0.51
6,AAGGTAGAAATATGTTGTACGGTTTGGAGGAAGCAA [XGTACX_site1105],8.12 ± 0.49
7,CTTAATAAGAATAAATGTACAAGGGATAAAAAATTT [XGTACX_site3213],8.02 ± 0.73
8,TACGTCTTTTTTTTGGTGCATAATTTTTTTGTACAA,11.2 ± 0.44
9,AGAATTTTAGATTTAGCACACATTTTTTTTTTTTTT [CACACA_site4081],8.34 ± 0.45
10,ATTTTAAAAAGGATAGTGCAAATGTTAAAATAGGAC,10.6 ± 0.3
11,TATATACCACATTGTTGTACGACACATTTACATTTT [XGTACX_site8370],8.21 ± 0.57
12,TGAATATTCATATGCACACAAATTAATATACATAAT [CACACA_site442],8.675 ± 0.021
13,CCCTGCCTCTCTTTGGTGCGTTGTAACCCTCGAGGA,10.3 ± 0.33
14,ATAATATTTTATATAGTGCATTTGCTCATTATATAT [GTGCAC_site9528],9.85 ± 0.45
15,AAATATAATAATACATTGCACATATATTATATATAT [TGCATGCA_negctrl_site611],8.53 ± 0.64
16,TTTTGTTATAAATAATGTACATATTTATTTAAAATT [XGTACX_site6610],7.69 ± 0.38
17,TATATTATTAATTAAGCACACATTATTTTTATAATA [CACACA_site3982],8.54 ± 0.3
18,ATTCACAAATATATGGTGCATAATATATATATATAT [GTGCAC_site9674],11.31 ± 0.078
19,AGACAATATCTTATTTGTACATATGTATTCCTCATA [XGTACX_site5757],7.88 ± 0.63
20,TATCCATTTCTTTATGTGCACATTAAATATATTTGT,10.2 ± 0.4
21,TTTTTTTTTTTTTTTGCACACTATATTTAATATAAG [CACACA_site2444],9.42 ± 0.21

row,Sequence,gcPBM binding intensity (ln)
1,GTGCAAAATATTTTTACACACAAATTTTTACAACAG [CACACA_site3357],9.99 ± 0.63
2,TTTAGATATATGGTAGTGCATAATAAAAATATAGCC [GTGCAC_site9449],11.1 ± 0.67
3,CATGACATATCCTGTAGTACAACGTATATATAAGAT [XGTACX_site2577],7.8 ± 0.61
4,CCATGATTATTAGATTGTACATAACATACAAATTGA [XGTACX_site314],7.68 ± 0.45
5,AAATGTGCATTATGTTGTACAGTCGAAATTTTTTTT [XGTACX_site3812],11.1 ± 0.62
6,TTTATTTTCCAAAGGGTGCACATAGTTAAAACGATA [GTGCAC_site9855],11.1 ± 0.29
7,CTTGAAAAAATAAAAACACACAATGTGTTTTTGAAT [CACACA_site3283],7.42 ± 0.68
8,ATATAATAAGGTTAAGCACACATATTACATATATAA [CACACA_site9110],8.35 ± 0.23
9,TTTCTTTTTTTTTAATGTACTTTTTTTATAAAAGGT [XGTACX_site5688],7.99 ± 0.23
10,TTTATTTTCATATGAACACACATATAAATATTATAA [CACACA_site7172],7.87 ± 0.41
11,ATATATATTATCATTGTGCACTTATTTATATACCTT,11.1 ± 0.15
12,TTTATGTATTTTTATGCACACATGCGTGGCTTATAT [CACACA_site4374],10.79 ± 0.064
13,TATATATTATATATATGTACATATTGTTGTGTATAT [XGTACX_site767],7.92 ± 0.43
14,ATATTACACATATATGCACACATTGTAGTTATTTAT [CACACA_site8843],9.34 ± 0.26
15,TGAACATATTAAAATTGTACATATGCACAATATGTA [XGTACX_site6801],8.53 ± 0.29
16,AACAATATGGATGTATGTACACATATAGAACGTTAT [XGTACX_site7142],7.91 ± 0.72
17,CATATTTGCACTTTCACACATAAATATATAACTATA [CACACA_site6016],11 ± 0.89
18,ATTTATAATGATTTTTTTAGTAATCTTGTTATTTTT [XGTACX_negctrl_site373],7.38 ± 0.54
19,TAAATTATTATCCCCTCACACACAAAAATAAAAAGA [CACACA_site2886],8.56 ± 0.25
20,ATATATTTATAATAGGTGCATATGTTTTATTTTTCC [GTGCAC_site9849],10.1 ± 0.5
21,CCAGGAAAAATTTATTGTACATATATTTTTATGCTC [XGTACX_site7154],7.68 ± 0.53

row,Sequence,gcPBM binding intensity (ln)
1,AAAAAAAAAAAAAGGTGTACATGCAAAATAAATTCT [XGTACX_site4592],8.56 ± 0.35
2,ATTTATTTTATATGTTGTACAAACATTTTAAAACAT [XGTACX_site6919],7.79 ± 0.38
3,TTTATGCACGCGTGCACACACATATGAAAAAAGGTA [CACACA_site3315],10.9 ± 0.72
4,TAGAACAAATAAAACACACACATATAAATATAGATG [CACACA_site7325],7.65 ± 0.73
5,TTTTTTTAATAGTGTGCACACAATATACAGAAAAAA [CACACA_site8399],10.1 ± 0.11
6,TGTATAACCTGTGTTACACACATTAAAATTTATATA [CACACA_site4449],7.67 ± 0.46
7,TGTGTGTGTTCATGGGTGCTTTAATACTATTATAGG [GTGCAC_site9465],11 ± 0.61
8,GATATATAATATAATACACACATTTTATGAATGTAA [CACACA_site24],7.66 ± 0.32
9,TTTCACATATATATGGTGCATATTTTATGTGTAAAT [GTGCAC_site9937],9.95 ± 0.52
10,ATTTTTAATGGATAAGTGCATAATATTATGATGCAA,10.9 ± 0.64
11,AAATAATATTGAAAAGTGCATATTTTTGTTGATATA,9.15 ± 0.21
12,AATAAAAATTTACTTTGTACACATATTAAATTCAAT [XGTACX_site1957],7.83 ± 0.15
13,AGAAAAATAAACAAATGTACAAATTATTACTATATA [XGTACX_site1087],7.63 ± 0.34
14,AAGTATTATTTTTATGCATGTGAAGTGCAAAATAAA [TGCATGCA_site198],11 ± 0.43
15,AATATTATTATTATTACACACACAATTATATTTACC [CACACA_site8061],7.93 ± 0.38
16,AATACATGAATATGTAGTACAGAAAAAAAAAATATA [XGTACX_site1945],7.89 ± 0.6
17,CATATTATATTCTGCTTACACACATATATATATATA [CACACA_site3059],9.36 ± 0.29
18,TTGTTTTTGTTCTTGGGTACTTAAATTATAAATGAT [XGTACX_site113],8.07 ± 0.45
19,ATAAGTATAAGAATCAGTACACAGTTTCTACATACT [XGTACX_site5834],7.56 ± 0.51
20,ATTAAGACACATTGCACACGTGCACCCATAGAAAAA [CACACA_site408],11.02 ± 0.099
21,TCACTTTTATAATATAATATTCTATATCTTATTTTT [GTGCAC_negctrl_site717],7.47 ± 0.47
